Pf growth 96h: Primary qHTS for delayed death inhibitors of the malarial parasite plastid, 96 hour incubation. P. falciparum luciferase reporter growth, 96 h. Potency, µM (doses to about 28.7 µM), for the others: at the top dose activity change, negative = inhibition, usual class: inhibitors. 6.9% of 320,000 active; also: % is scaled to controls: 0 for no effect and ±100 for the full control effect
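Delayed-death screen, second-generation endpoint: infected erythrocytes, 2% hematocrit, 0.05% parasitemia final; 96 hours at 37 C, 5% CO2; luciferase detection reagent; luminescence decrease equals reduced growth.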
VACV mCherry inh: qHTS for Stage-Specific Inhibitors of Vaccinia Orthopoxvirus: mCherry Reporter Primary qHTS. Vaccinia virus mCherry reporter infection, fluorescence. Potency, µM (series often up to 36.5 µM), for the others: top-dose activity change, negative = inhibition, hits mostly inhibitors. 0.63% of 310,000 active. AID 720579, 2013; calls by dose curve; tested in A549 cells; also: % is scaled to controls: 0 for no effect and ±100 for the full control effect; nearly all actives have a fitted effect of over 35% in size
Vaccinia Venus: qHTS for Stage-Specific Inhibitors of Vaccinia Orthopoxvirus: Venus Reporter Primary qHTS | Potency, µM (doses to about 36.5 µM), for the others: top-dose activity change, negative = inhibition, hits mostly inhibitors | Vaccinia virus Venus reporter expression, fluorescence | 0.46% of 330,000 active | AID 720580, 2013; calls by dose curve; tested in A549 cells; also: % is scaled to controls: 0 for no effect and ±100 for the full control effect; nearly all actives have a fitted effect of over 30% in size
Pf growth 48h: Primary qHTS for delayed death inhibitors of the malarial parasite plastid, 48 hour incubation. P. falciparum luciferase growth in erythrocytes, 48 h. Potency, µM (highest dose often 28.7 µM), for the others: at the top dose activity change, negative = inhibition, actives largely listed as inhibitors. 5.9% of 310,000 active. AID 504832, 2011; also: % is scaled to controls: 0 for no effect and ±100 for the full control effect
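Firefly luciferase activity from engineered P. falciparum reports growth; inhibitors lower the luminescent signal. Cultures contained 2% hematocrit erythrocytes at 0.1% final parasitemia.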
HCV inhibitor: qHTS Assay for Inhibitors of Hepatitis C Virus (HCV). Huh7.5.1 HCVcc-Cre infection, luciferase reporter, 44 h. Potency, µM (series often up to 41.8 µM), for the others: top-dose activity change, negative = inhibition, most hits filed as inhibitors. 3.4% of 340,000 active. AID 651820, 2012; also: % is scaled to controls: 0 for no effect and ±100 for the full control effect
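1,000 cells/well; 4 h culture; + compound; + HCVcc-Cre (~0.5 moi); 44 h; luciferase substrate, RT 15 min; read 15 sec.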
NS1 inh: qHTS Assay for Inhibitors of Influenza NS1 Protein Function. Potency, µM (series often up to 46.1 µM), for the others: at the highest dose activity, positive = more growth. 0.4% of 270,000 active; calls by dose curve; also: actives are rising curves; nearly all actives have a fitted effect of over 50% in size
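Growth recovery, yeast-based: influenza A NS1 expressed in S. cerevisiae causes slow growth, and suppressors are detected by OD600. The parent strain without NS1 is used as positive control.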
* = called active by the depositor; [ ] = another dose, or the depositor's remark. A selection: hits, their analogues and other compounds. The true share with any hit is near 11%. Unless noted, calls follow the shape of the dose curve; as a rule, active = well fitted inhibition curve with a large enough effect; inconclusive = small, poorly fitted or top-dose-only effect, or another doubt; inactive = no such curve, though single readings can be large or run the other way. Potency is read from the fitted curve at half-maximal effect.

For COc1ccc(NC(=O)c2cc3cc(C)ccc3n2C)c(OC)c1 the results were Pf growth 96h inconclusive, VACV mCherry inh inactive, Vaccinia Venus -12.3%, Pf growth 48h inconclusive, HCV inhibitor -15.9% and NS1 inh -17.0%.
For CC(=O)c1ccc(OCC(=O)N2CCN(S(=O)(=O)c3ccc(Br)s3)CC2)cc1 the results were Pf growth 96h inconclusive, VACV mCherry inh inactive, Vaccinia Venus -21.2%, Pf growth 48h inconclusive and HCV inhibitor inconclusive.
Screening CCOC(=O)/C(=C\Nc1ccc(OC(F)(F)F)cc1)Sc1ncc(C(F)(F)F)cc1Cl returned Vaccinia Venus -1.8%, Pf growth 48h 2.08µM*, HCV inhibitor -9.7% and NS1 inh inconclusive.
Screening COCCCn1nnnc1SCC(=O)Nc1ccc2c(c1)OCCO2 returned Pf growth 96h 13.1µM*, Pf growth 48h 32.7%, HCV inhibitor 11.9% and NS1 inh 2.9%.
Screening O=C(Nc1ccc(S(=O)(=O)N2CCCC2)cc1)c1cccnc1Cl returned Pf growth 96h -6.8%, VACV mCherry inh -3.1%, Vaccinia Venus -15.3%, Pf growth 48h 2.7% and HCV inhibitor -20.2%[8.37 µM].
For Cc1cc(C)nc(-n2nc(C)c(Br)c2Nc2ccc(Br)cc2)n1 the results were Pf growth 48h 3.7µM*, HCV inhibitor 23.5% and NS1 inh 7.4%.
Screening CC(=O)OC1CC2(O)C3CCC4CC(O)CCC4(C)C3CCC2(C)C1C1=CC(=O)OC1 (stereo not drawn) returned VACV mCherry inh 35.5µM*, Vaccinia Venus inconclusive and HCV inhibitor inconclusive.
`COc1cccc(OCc2cc(C(=O)NCCN3CCCCC3CO)no2)c1` (stereo not drawn) gave Pf growth 96h inconclusive, VACV mCherry inh inactive, Vaccinia Venus -15.6%, Pf growth 48h -5.3%, HCV inhibitor -24.6% and NS1 inh 13.6%.
CCOc1ccc(OCC(=O)OC(C)C(=O)Nc2ccc(Cl)cn2)cc1 (stereo not drawn) was read as Pf growth 96h 0.0%, VACV mCherry inh inactive, Vaccinia Venus -13.2%, Pf growth 48h -1.3% and HCV inhibitor -2.4%.
`COc1ccc(C(=O)O/N=C(\N)Cc2ccc(Cl)cc2)cc1OC` gave Pf growth 96h 10.4µM*, Vaccinia Venus inconclusive, Pf growth 48h 7.38µM*, HCV inhibitor 31.6µM* and NS1 inh -177.6%.
Cc1nc(Cl)sc1C(=O)Nc1ccc(F)cc1 was read as VACV mCherry inh inactive, Vaccinia Venus -16.7% and HCV inhibitor 22.7%.
For CCn1c(=O)n(CC)c2cc(N)ccc21 the results were Pf growth 96h -17.3%, VACV mCherry inh -0.9%, Vaccinia Venus -14.8%, Pf growth 48h inconclusive, HCV inhibitor -28.5% and NS1 inh 3.7%.
For Cc1ccc2[nH]nc(C(=O)N3CCOc4ccc(CN5CCc6sccc6C5)cc4C3)c2c1 the results were VACV mCherry inh 12.6µM* and Vaccinia Venus -19.9%.
Cc1ccc(SCc2[nH]nc3c2C2(C(=O)Nc4ccc(F)cc42)C(C#N)=C(N)O3)cc1 (stereo not drawn) was read as Pf growth 48h 4.2%, HCV inhibitor -2.6% and NS1 inh 9.7%.
For CSCc1c(C(=O)NC2CCCc3ccccc32)oc2ccccc12 (stereo not drawn) the results were Pf growth 96h 6.0%[5.75 µM], VACV mCherry inh -7.7%, Vaccinia Venus 3.2%, Pf growth 48h 0.9%, HCV inhibitor -15.2% and NS1 inh 7.0%.
Screening CC(C)c1ccc(/C=N/NC(=O)c2cc(-c3cccc([N+](=O)[O-])c3)n[nH]2)cc1 returned Pf growth 96h inconclusive, VACV mCherry inh -17.9%, Vaccinia Venus inconclusive, Pf growth 48h inconclusive, HCV inhibitor -24.1% and NS1 inh 2.2%.
For CC1(CN2CCC(n3c(=O)[nH]c4ccccc43)CC2)OCc2ccccc2-n2cccc21 (stereo not drawn) the results were Pf growth 96h 13.5µM* and Pf growth 48h 15.1µM*.
`O=C(Cc1ccccc1)NC(Cc1ccc(Cl)cc1)C(=O)O` (stereo not drawn) gave Pf growth 96h 0.0%, VACV mCherry inh -6.9%, Vaccinia Venus -3.4%, Pf growth 48h 0.0%, HCV inhibitor 1.6% and NS1 inh 1.3%.
Screening CCn1c2ccccc2c2cc(N)ccc21 returned Pf growth 96h 11.7µM*, Vaccinia Venus -13.4%, Pf growth 48h inconclusive, HCV inhibitor -20.5% and NS1 inh inconclusive.
Screening COCCN(CC(=O)Nc1cccc(S(=O)(=O)N2CCCC2)c1)Cc1nc2ccccc2c(=O)[nH]1 returned Pf growth 96h inconclusive, VACV mCherry inh inactive, Vaccinia Venus -16.3%, Pf growth 48h 10.4µM* and HCV inhibitor inconclusive.
CCOC(=O)C1=C(CSc2nc3ccccc3s2)NC(=O)NC1c1ccc(OC)cc1 (stereo not drawn) was read as Pf growth 96h inconclusive, VACV mCherry inh inconclusive, Vaccinia Venus inconclusive, Pf growth 48h -16.4%, HCV inhibitor inconclusive and NS1 inh 12.2%.
Screening CCc1ccccc1Nc1nn2c(=O)c3ccc(C(=O)NCCC4=CCCCC4)cc3nc2s1 returned VACV mCherry inh -16.1% and Vaccinia Venus -12.2%.
Cn1cc(/C=C(\NC(=O)c2ccccc2Cl)C(=O)NCCCN2CCOCC2)c2ccccc21 was read as Pf growth 96h 10.4µM*, Pf growth 48h inconclusive, HCV inhibitor -11.5% and NS1 inh -2.0%.
Screening COc1ccc(O)c(/C=N/NC(=S)Nc2cccc(S(=O)(=O)N(C)C)c2)c1 returned Pf growth 96h 4.65µM*, VACV mCherry inh 2µM*, Vaccinia Venus inconclusive, Pf growth 48h 4.15µM*, HCV inhibitor inconclusive and NS1 inh inconclusive.
COc1cccc(-c2nc3nc(C)cc(C)n3c2Nc2ccc3c(c2)OCCO3)c1 was read as VACV mCherry inh -17.2% and Vaccinia Venus -9.3%.
Screening Cc1cc(C(=O)NCC23CC4CC(CC(C4)C2)C3)c(C)o1 returned Pf growth 96h 18.0%, Pf growth 48h -7.9% and NS1 inh -49.2%.
`O=C(Cc1cccc(NC(=O)C2CCCN(C(=O)CCc3ccccc3)C2)c1)Nc1cccc(C(=O)N2CCCCC2)c1` (stereo not drawn) gave VACV mCherry inh inactive, Vaccinia Venus 0.0% and HCV inhibitor 4.47µM*.
Screening COc1ccccc1CCC(=O)Nc1cccc(S(=O)(=O)N2CCCCCC2)c1 returned Pf growth 96h -29.1%, VACV mCherry inh -19.1%, Vaccinia Venus inconclusive, Pf growth 48h inconclusive and HCV inhibitor 10µM*.
For O=C1CC(Nc2cc(=O)[nH]c(=O)[nH]2)C(=O)N1c1ccccc1Cl (stereo not drawn) the results were Pf growth 96h 14.3%, VACV mCherry inh -4.7%, Vaccinia Venus -5.3%, Pf growth 48h 21.1%, HCV inhibitor 11.6% and NS1 inh -34.9%.

Assay outcomes as filed in PubChem.
